Source: the supplement of paper PMC8699584
“And” between values parts separate entries of the source, which are not always exact repeats. Identical values can stand only once. Counter-ions that a name gives are not always drawn. ± gives the standard deviation of the averaged measurements.

Key:
Molm13 = assay: cell viability relative to DMSO control (bortezomib = 0%); higher = less growth inhibition; conditions: 10 nM; 72 h
Method in brief: (§1)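 In duplicate runs, a library of 679 approved and investigational compounds in 384-well plates received acute myeloid leukemia cells at 1000 cells per well in 50 µL, with each compound at a single 10 nM dose for 72 h. CellTiter-Glo luminescence, read on an EnVision reader, served as the viability measure. Each plate was normalized by linear regression between DMSO-treated cells (100%) and positive-control-treated cells (0%).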

Mv4-11 = assay: as above; conditions: 10 nM; 72 h
Method in brief: as §1

SMILES | cell viability (Molm13) | cell viability (Mv4-11)
O=C(Nc1ccccc1C(=O)NC1CCCCNC1=O)c1cc2ccccc2s1 (centres undefined) | 98.3 ± 4.7% | 103 ± 1.5%
COc1cc(OC)c(/C=C/S(=O)(=O)Cc2ccc(OC)c(OP(=O)(O)O)c2)c(OC)c1 [Briciclib] | 114 ± 25% | 106 ± 11%
Cn1cnc2c(F)c(Nc3ccc(Br)cc3Cl)c(C(=O)NOCCO)cc21 [Selumetinib (AZD6244)] | 106 ± 18% | 106 ± 3.2%
Cn1c(=O)n(-c2ccc(C(C)(C)C#N)cc2)c2c3cc(-c4cnc5ccccc5c4)ccc3ncc21 [BEZ235 (NVP-BEZ235, Dactolisib)] | 113 ± 7.9% | 102 ± 6.4%
CS(=O)(=O)CCNCc1ccc(-c2ccc3ncnc(Nc4ccc(OCc5cccc(F)c5)c(Cl)c4)c3c2)o1 | 103 ± 8.2% | 108 ± 9%
Cc1cn(-c2cc(NC(=O)c3ccc(C)c(Nc4nccc(-c5cnccn5)n4)c3)cc(C(F)(F)F)c2)cn1 [Radotinib] | 100 ± 2.6% | 107 ± 13%
CCCCCCCCCCCCC/C=C/[C@H](O)[C@@H](N)CO [L-threo-Sphingosine C-18] | 94 ± 9.1% | 113 ± 2.5%
N#Cc1c(O)c2c(-c3ccc(-c4ccccc4O)cc3)csc2[nH]c1=O | 111 ± 27% | 93.9 ± 14%
CCS(=O)(=O)c1cccc(-c2cc(C(=O)NC3CCN(C)CC3)c(C)c3[nH]c4ncc(C)cc4c23)c1 | 75.1 ± 5.3% | 90.6 ± 3.5%
COc1cc2ncnc(Nc3ccc(F)c(Cl)c3)c2cc1OCCCN1CCOCC1 [Gefitinib] | 114.4 ± 0.96% | 120 ± 1.4%
COC(=O)[C@]12CCC(C)(C)C[C@H]1[C@H]1C(=O)C=C3[C@@]4(C)C=C(C#N)C(=O)C(C)(C)[C@@H]4CC[C@@]3(C)[C@]1(C)CC2 [Bardoxolone Methyl] | 102 ± 6.8% | 104 ± 1.1%
O=C(Nc1ccc2[nH]nc(-c3ccncc3)c2c1)[C@@H]1CCN(CC(=O)N2CCN(c3ccc(-c4ncccn4)cc3)CC2)C1 | 92 ± 12% | 95.8 ± 19%
Oc1c2ccccc2c2c3c(cccc13)N=N2 | 114% and 102% | 103% and 104%
Cc1ccc2c(Nc3ccc(Cl)cc3)nccc2c1Nc1ncccc1-c1ncnc2nc[nH]c12 [B-Raf inhibitor 1] | 98.9 ± 11% | 107.5 ± 0.62%
CN1CCN(c2ccc(Nc3cc(-c4cccc(-n5ccc6cc(C7CC7)cc(F)c6c5=O)c4CO)cn(C)c3=O)nc2)CC1 | 99.6 ± 8.6% | 107 ± 8.8%
Cc1cc(NC(=O)c2cccc(NC(=O)/C=C/CN(C)C)c2)ccc1Nc1nccc(-c2cccnc2)n1 | 92 ± 6.9% | 113 ± 5.2%
CN(c1ccccc1CNc1nc(Nc2ccc3c(c2)CC(=O)N3)ncc1C(F)(F)F)S(C)(=O)=O | 112 ± 25% | 96.4 ± 15%
CNC(=O)c1ccccc1Oc1nc(Nc2cc(OC)c(OC)c(OC)c2)ncc1Br | 98.7 ± 26% | 107 ± 11%
Cc1nc(-c2cn3c(n2)-c2ccc(-c4cnn(C(C)(C)C(N)=O)c4)cc2OCC3)n(C(C)C)n1 | 94.6 ± 8.3% | 123 ± 5.4%
N#CC(c1ccnc(NCCc2cccnc2)n1)c1nc2ccccc2s1 (centres undefined) | 105 ± 26% | 109 ± 28%
C#Cc1cccc(Nc2ncnc3cc4c(cc23)OCCOCCOCCO4)c1 [Icotinib] | 93.2 ± 10% | 97.5 ± 5.9%
O=C1NC(=O)/C(=C/c2ccc3nccc(-c4ccncc4)c3c2)S1 | 106% and 113% | 103% and 115%
Cn1cnc2c(NCc3ccccc3)nc(NCCO)nc21 [Olomoucine] | 106 ± 16% | 104.2 ± 1%
C[C@@H]1O[C@@H](O[C@@H]2[C@@H](O)[C@H](OCCc3ccc(O)c(O)c3)O[C@H](CO)[C@H]2OC(=O)/C=C/c2ccc(O)c(O)c2)[C@H](O)[C@H](O)[C@H]1O [Verbascoside] | 89.4 ± 1.9% | 91.6 ± 5.3%

SMILES | cell viability (Molm13) | cell viability (Mv4-11)
O=C(NC[C@H](O)CO)c1ccncc1Nc1ccc(I)cc1F | 91.6% and 95% | 103% and 92.3%
O=C1NCCCc2c1oc1ccc(O)cc21 | 107 ± 1.9% | 104 ± 3.1%
C[S+]([O-])c1ccc(-c2nc(-c3ccc(F)cc3)c(-c3ccncc3)[nH]2)cc1 (centres undefined) | 104% and 108% and 110% | 110% and 114% and 112%
CC(C)c1ccc2c(c1)CC[C@H]1[C@](C)(CN)CCC[C@]21C [Leelamine] | 96.7 ± 8.5% | 101 ± 9.8%
Cc1cc(Nc2cc(N3CCN(C)CC3)nc(/C=C/c3ccccc3)n2)n[nH]1 | 89.6 ± 1.1% | 105 ± 9.9%
N#CC(=C(/N)Sc1ccccc1N)/C(C#N)=C(/N)Sc1ccccc1N | 104 ± 12% | 129 ± 2.2%
COc1cc(-c2cc(-c3cccc(O)c3)cnc2N)cc(OC)c1OC | 99.8 ± 14% | 106 ± 6.8%
Brc1c(Br)c(Br)c2n[nH]nc2c1Br | 113 ± 13% | 97.11 ± 0.32%
N#CC(C#N)=C(N)/C(C#N)=C/c1cc(O)c(O)c(O)c1 | 98.1 ± 28% | 94.3 ± 15%
Cc1nc(NC(=O)N2CCC[C@@H]2C(N)=O)sc1-c1ccnc(C(C)(C)C(F)(F)F)c1 [BYL-719(Alpelisib)] | 113 ± 6.5% | 102 ± 15%
C[C@@H](N)[C@H]1CC[C@H](C(=O)Nc2ccncc2)CC1 | 93.8% and 107% | 100% and 112%
COc1cc(C(=O)N2CCC(N3CCN(C)CC3)CC2)ccc1Nc1ncc2c(n1)N(C)c1ccccc1C(=O)N2C | 97.52 ± 0.43% | 104 ± 5.1%
CC(C)(C)c1nc(-c2cccc(NS(=O)(=O)c3c(F)cccc3F)c2F)c(-c2ccnc(N)n2)s1 | 98.4 ± 6.6% | 124 ± 2.6%
Cc1cnc(NC(=O)Nc2cc(Br)c(C)cc2OC[C@@H]2CNCCO2)cn1 | 101 ± 11% | 109 ± 8.1%
Cc1cc(Nc2cc(CN3CCOCC3)c3nc(C)c(Cc4ccc(Cl)cc4F)n3n2)n[nH]1 | 82.5 ± 8.9% | 113 ± 2%
FC(F)(F)c1ccc(CNc2ccc(Cc3c[nH]c4ncc(Cl)cc34)cn2)cc1 | 112.2 ± 0.43% | 106 ± 19%
CC(C)(C)[Si](C)(C)Oc1ccc2oc(=O)c3c(c2c1)CCCN3 | 108 ± 12% | 108 ± 14%
Cc1cc(CN2CCN(c3c(Br)cnc4nc(-c5ccc(N6CCN(C)CC6)cc5)[nH]c34)CC2)no1 | 85.6 ± 1.8% | 95.3 ± 3.4%
C=CC(=O)Nc1cc2c(Nc3ccc(F)c(Cl)c3)ncnc2cc1OCCCN1CCOCC1 [Canertinib (CI-1033)] | 118 ± 10% | 111.9 ± 0.6%
Cc1cc(O)c2c(c1)C(=O)c1cccc(O)c1C2=O [Chrysophanic Acid] | 93.1 ± 1.7% | 108 ± 12%
C#Cc1cccc(Nc2ncnc3cc(OCCOC)c(OCCOC)cc23)c1 [Erlotinib] | 102 ± 6.9% | 102 ± 10%
O=C(O)CCC(=O)Nc1ccc(Br)cn1 [Bikinin] | 92.5 ± 2.2% | 99.9 ± 1.9%
COc1cc(N2CCC(N3CCN(C)CC3)CC2)ccc1Nc1ncnc(Nc2ccccc2S(=O)(=O)C(C)C)n1 | 96.5 ± 3.9% | 98.6 ± 15%
CC(C)NCC(O)c1ccc(O)c(O)c1 (centres undefined) [Isoprenaline hydrochloride] | 114 ± 3.4% | 101 ± 17%

SMILES | cell viability (Molm13) | cell viability (Mv4-11)
COc1cc2ncnc(Nc3ccc(O)c(Br)c3)c2cc1OC | 95.4 ± 24% | 112 ± 14%
CN(C)C/C=C/C(=O)Nc1cc2c(Nc3ccc(F)c(Cl)c3)ncnc2cc1O[C@H]1CCOC1 [Afatinib (BIBW2992) Dimaleate] | 108 ± 11% | 102 ± 7.5%
CS(=O)(=O)c1ccc(-c2cnc(N)c(C(=O)Nc3ccccc3)n2)cc1 | 83.9 ± 3.9% | 93.76 ± 0.24%
Nc1nccc(-c2c(-c3ccc(F)cc3)ncn2C2CCCCC2)n1 | 96.6 ± 18% | 114.4 ± 0.84%
CNC(=O)c1cc(Oc2ccc(NC(=O)Nc3ccc(Cl)c(C(F)(F)F)c3)cc2)ccn1 [Sorafenib tosylate] | 63.1 ± 6.6% | 69.2 ± 10%
CCCCCCCCCCCCC/C=C/[C@@H](O)[C@H](CO)N(C)C [N,N-Dimethylsphingosine] | 108 ± 20% | 115 ± 6.7%
Oc1ccc(Nc2nc(-c3ccc(Cl)cc3)cs2)cc1 [Sphingosine Kinase Inhibitor 2] | 101 ± 17% | 108 ± 7.4%
c1cc(-c2cnn3cc(-c4ccc(OCCN5CCCCC5)cc4)cnc23)ccn1 [Dorsomorphin dihydrochloride] | 58.3 ± 6.7% | 65.7 ± 3.6%
COC(=O)c1ccc2c(c1)NC(=O)/C2=C(\Nc1ccc(N(C)C(=O)CN2CCN(C)CC2)cc1)c1ccccc1 | 87.7 ± 22% | 99.8 ± 8.2%
C=C(C)[C@@H]1CC[C@]2(C)CC[C@]3(C)[C@H](CC[C@@H]4[C@@]5(C)CC[C@H](O)C(C)(C)[C@@H]5CC[C@]43C)[C@@H]12 [Lupeol] | 101 ± 9.8% | 94.9 ± 1.2%
CCc1cc(-c2n[nH]c(C)c2-c2ccc3c(c2)OCCO3)c(O)cc1O | 102 ± 20% | 94.9 ± 12%
NC(=O)c1ncn([C@@H]2O[C@H](CO)[C@@H](O)[C@H]2O)c1N [AICAR (Acadesine)] | 110 ± 7.6% | 111 ± 9.2%
O=c1cc(-c2cccc3c2Sc2ccccc2S3)oc(N2CCOCC2)c1 | 104 ± 4.7% | 103 ± 28%
C[C@@H]1COCCN1c1cc(C2([S@](C)(=N)=O)CC2)nc(-c2cc[nH]c3nccc2-3)n1 | 114 ± 7.9% | 115 ± 3.4%
CNS(=O)(=O)c1ccccc1Nc1nc(Nc2ccc(N3CCN(C)CC3)cc2OC)ncc1Cl [ALK inhibitor 2] | 98.9 ± 20% | 104 ± 16%
O=C(Nc1cc(C(F)(F)F)ccc1N1CCCCC1)c1ccncc1 | 99.5 ± 9.8% | 129 ± 17%
O=S(=O)(c1cccc2cnccc12)N1CCCNCC1 [Fasudil (HA-1077) hydrochloride] | 91.5 ± 1.8% | 104 ± 5%
c1cc(-c2cnn3cc(-c4ccc(N5CCNCC5)cc4)cnc23)c2cccnc2c1 | 107 ± 1.7% | 103 ± 1.1%
O=c1cc(N2CCOCC2)oc2c(-c3ccccc3)cccc12 | 107 ± 28% | 104 ± 16%
N#C/C(=C\c1ccc(O)c(O)c1)C(=O)NCc1ccccc1 | 96.4 ± 11% | 100.7 ± 0.73%
CO[C@@H]1[C@H](N(C)C(=O)c2ccccc2)C[C@H]2O[C@]1(C)n1c3ccccc3c3c4c(c5c6ccccc6n2c5c31)C(=O)NC4 | 76.2 ± 3% | 87.82 ± 0.66%
O=C1NC(=O)C(c2cnc3ccccn23)=C1c1cn2c3c(cc(F)cc13)CN(C(=O)N1CCCCC1)CC2 | 125 ± 6.1% | 89.9 ± 4.6%
COc1cc(Nc2ncc(F)c(Nc3ccc4c(n3)NC(=O)C(C)(C)O4)n2)cc(OC)c1OC [R406 free base] | 101.7 ± 0.97% | 105 ± 1.6%
Nc1ncnc2n[nH]c(Nc3ccc(F)cc3)c12 | 102 ± 11% | 105 ± 3.4%
